Data from the supplement of paper PMC6897291.
Structures can show the parent of a compound that is named as a salt.

What follows are compounds tested on U-2932 (assay: growth inhibition by drug alone (1 - RLU/untreated control) (fraction); higher = stronger inhibition). Conditions: 10 nM; time (day): 5; 177Lu-lilotomab satetraxetan 0 ug/ml.
Method in brief: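 RIVA or U-2932 cells were left untreated or pretreated for 18 h with a radiolabelled anti-CD37 antibody conjugate (~600 MBq/mg) at 0.5 µg/ml for RIVA or 1 µg/ml for U-2932. The cells were then washed and seeded at 3,000 cells/well on plates pre-printed with the Selleck Cambridge Cancer Compound library, dosed at 10/100 nM for RIVA and 10/1,000 nM for U-2932. From day 3, RealTime-Glo luminescence was read daily after 1 h at 37°C. Growth inhibition was taken as one minus RLU over the mean of the untreated no-drug wells, of which there were 48 per plate.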

Point of comparison: `Cn1cnc(N)c2ncnc1-2` [3-Methyladenine], “growth inhibition by drug alone” value 0.0189. Against it:
- CNCc1ccc(-c2[nH]c3cc(F)cc4c3c2CCNC4=O)cc1 — higher, 0.0443
- O=C(O)c1ccc(-c2c[nH]c3ncc(-c4ccccc4)cc23)cc1C1CCCC1 — lower, -0.12
- CC(=O)c1c(C)c2cnc(Nc3ccc(N4CCNCC4)cn3)nc2n(C2CCCC2)c1=O — lower, -0.0177
- CCN(CC)CCCCNc1ncc2cc(-c3cc(OC)cc(OC)c3)c(NC(=O)NC(C)(C)C)nc2n1 — lower, -0.0732
- CCC(C)(C)C(=O)O[C@H]1C[C@@H](C)C=C2C=C[C@H](C)[C@H](CC[C@@H]3C[C@@H](O)CC(=O)O3)[C@H]21 [Simvastatin (Zocor)] — lower, -0.00492
- CC[C@H](Nc1ncnc2[nH]cnc12)c1nc2cccc(F)c2c(=O)n1-c1ccccc1 — lower, -0.0211
- CC(C=CC(=O)NO)=CC(C)C(=O)c1ccc(N(C)C)cc1 (stereo unspecified) [Trichostatin A (TSA)] — lower, 0.00424
- COc1ccc2c3n(c(=NC(=O)c4cccnc4)nc2c1OC)CCN3 — lower, -0.0391
- NC(=O)c1ccc(-c2nc(-c3ccccn3)c(-c3ccc4c(c3)OCO4)[nH]2)cc1 — lower, -0.071
- CNC(=O)c1cc(Oc2ccc(NC(=O)Nc3ccc(Cl)c(C(F)(F)F)c3)c(F)c2)ccn1 [Regorafenib (BAY 73-4506)] — higher, 0.0627
- Cc1cnc(Nc2ccc(OCCN3CCCC3)cc2)nc1Nc1cccc(S(=O)(=O)NC(C)(C)C)c1 — lower, -0.0582
- CCOc1ccc(Nc2nc(-c3c(C)nc4ccccn34)cs2)cc1 — higher, 0.0949
- CC(C)C[C@H](NC(=O)[C@H](Cc1ccccc1)NC(=O)c1cnccn1)B(O)O [Bortezomib (Velcade)] — higher, 0.976
- O=C1CN2Cc3c(ccc(Cl)c3Cl)N=C2N1 [Anagrelide] — lower, 0.0131
- Cc1cc(Nc2cc(N3CCN(C)CC3)nc(/C=C/c3ccccc3)n2)n[nH]1 — lower, -0.0606
- CCc1cc(Nc2nccc(-c3c(-c4ccc(OC)c(C(=O)Nc5c(F)cccc5F)c4)nc4ccccn34)n2)c(OC)cc1N1CCC(N2CCN(S(C)(=O)=O)CC2)CC1 — lower, -0.0609
- O=C1CN2Cc3c(ccc(Cl)c3Cl)N=C2N1 [Anagrelide hydrochloride] — lower, -0.0277
- O=C(NCCCNc1nc(Nc2cccc(NC(=O)N3CCCC3)c2)ncc1I)c1cccs1 — higher, 0.0194
- CCC[C@H](NC(=O)/C(C#N)=C/c1cccc(Br)n1)c1ccccc1 — lower, -0.0661
- COc1cc2nc(N3CCCN(C)CC3)nc(NC3CCN(Cc4ccccc4)CC3)c2cc1OC — lower, -0.00458
- C#Cc1cccc(Nc2ncnc3cc(OCCOC)c(OCCOC)cc23)c1 [Erlotinib HCl] — higher, 0.131
- CN(C)c1ccccc1CN1CCCN(Cc2ccccc2N(C)C)C1c1ccncc1 — lower, -0.0775
- COc1cc2c(NC3CCN(C)CC3)nc(N3CCCN(C)CC3)nc2cc1OCCCN(C)C — lower, -0.094
- COc1ccc(COc2cc3oc(=O)c4cc(C(C)O)ccc4c3cc2OC)cc1 (stereo unspecified) [Palomid 529] — lower, -0.0368
- CO[C@@H](C(=O)N1Cc2[nH]nc(NC(=O)c3ccc(N4CCN(C)CC4)cc3)c2C1)c1ccccc1 — lower, -0.0829
- Cn1cc(C2=C(c3ccc(Cl)cc3Cl)C(=O)NC2=O)c2ccccc21 — higher, 0.113
- CCc1ccc(CCOc2ccc(CC3SC(=O)NC3=O)cc2)nc1 (stereo unspecified) [Pioglitazone (Actos)] — lower, -0.103
- O=C(O)C1(C(=O)O)CCC1.[NH2-].[NH2-].[Pt+2] [Carboplatin] — lower, -0.0119
- CS(=O)(=O)c1ccc(C(=O)Nc2ccc(Cl)c(-c3ccccn3)c2)c(Cl)c1 [Vismodegib (GDC-0449)] — lower, -0.091
- OCCn1cc(-c2ccc3c(c2)CC/C3=N\O)c(-c2ccncc2)n1 — lower, -0.153
- CC[C@@H]1C(=O)N(C)c2cnc(Nc3ccc(C(=O)NC4CCN(C)CC4)cc3OC)nc2N1C1CCCC1 — higher, 0.867
- CC[C@]1(O)C[C@H]2CN(CCc3c([nH]c4ccccc34)[C@@](C(=O)OC)(c3cc4c(cc3OC)N(C=O)[C@H]3[C@@](O)(C(=O)OC)[C@H](OC(C)=O)[C@]5(CC)C=CCN6CC[C@]43[C@@H]65)C2)C1 [Vincristine] — higher, 0.97
- CC(C)(C)c1ccc(S(=O)(=O)/C=C/C#N)cc1 — lower, -0.0262
- Cc1cn(-c2cc(NC(=O)c3ccc(C)c(Nc4nccc(-c5cccnc5)n4)c3)cc(C(F)(F)F)c2)cn1 [Nilotinib (AMN-107)] — lower, -0.0493
- CC(C)(C#N)c1cc(Cn2cncn2)cc(C(C)(C)C#N)c1 [Anastrozole] — higher, 0.0212
- C=CCn1c(=O)c2cnc(Nc3ccc(N4CCN(C)CC4)cc3)nc2n1-c1cccc(C(C)(C)O)n1 — lower, -0.0363
- CCc1c2c(nc3ccc(OC(=O)N4CCC(N5CCCCC5)CC4)cc13)-c1cc3c(c(=O)n1C2)COC(=O)[C@]3(O)CC [Irinotecan HCl Trihydrate (Campto)] — lower, -0.109

Same assay, conditions: 10 nM; time (day): 6; 177Lu-lilotomab satetraxetan 0 ug/ml

Point of comparison: `CC(C)(C#N)c1cc(Cn2cncn2)cc(C(C)(C)C#N)c1` [Anastrozole], “growth inhibition by drug alone” value -0.021. Against it:
- CNCc1ccc(-c2[nH]c3cc(F)cc4c3c2CCNC4=O)cc1 — higher, 0.155
- O=C(O)c1ccc(-c2c[nH]c3ncc(-c4ccccc4)cc23)cc1C1CCCC1 — lower, -0.193
- CC(=O)c1c(C)c2cnc(Nc3ccc(N4CCNCC4)cn3)nc2n(C2CCCC2)c1=O — lower, -0.186
- CCN(CC)CCCCNc1ncc2cc(-c3cc(OC)cc(OC)c3)c(NC(=O)NC(C)(C)C)nc2n1 — higher, -0.00128
- CCC(C)(C)C(=O)O[C@H]1C[C@@H](C)C=C2C=C[C@H](C)[C@H](CC[C@@H]3C[C@@H](O)CC(=O)O3)[C@H]21 [Simvastatin (Zocor)] — higher, 0.136
- CC[C@H](Nc1ncnc2[nH]cnc12)c1nc2cccc(F)c2c(=O)n1-c1ccccc1 — higher, 0.0544
- CC(C=CC(=O)NO)=CC(C)C(=O)c1ccc(N(C)C)cc1 (stereo unspecified) [Trichostatin A (TSA)] — lower, -0.0676
- COc1ccc2c3n(c(=NC(=O)c4cccnc4)nc2c1OC)CCN3 — lower, -0.132
- NC(=O)c1ccc(-c2nc(-c3ccccn3)c(-c3ccc4c(c3)OCO4)[nH]2)cc1 — lower, -0.0929
- CNC(=O)c1cc(Oc2ccc(NC(=O)Nc3ccc(Cl)c(C(F)(F)F)c3)c(F)c2)ccn1 [Regorafenib (BAY 73-4506)] — higher, -0.0165
- Cc1cnc(Nc2ccc(OCCN3CCCC3)cc2)nc1Nc1cccc(S(=O)(=O)NC(C)(C)C)c1 — lower, -0.0993
- CCOc1ccc(Nc2nc(-c3c(C)nc4ccccn34)cs2)cc1 — higher, 0.0852
- CC(C)C[C@H](NC(=O)[C@H](Cc1ccccc1)NC(=O)c1cnccn1)B(O)O [Bortezomib (Velcade)] — higher, 0.978
- O=C1CN2Cc3c(ccc(Cl)c3Cl)N=C2N1 [Anagrelide] — lower, -0.134
- Cc1cc(Nc2cc(N3CCN(C)CC3)nc(/C=C/c3ccccc3)n2)n[nH]1 — higher, -0.0133
- CCc1cc(Nc2nccc(-c3c(-c4ccc(OC)c(C(=O)Nc5c(F)cccc5F)c4)nc4ccccn34)n2)c(OC)cc1N1CCC(N2CCN(S(C)(=O)=O)CC2)CC1 — lower, -0.106
- O=C1CN2Cc3c(ccc(Cl)c3Cl)N=C2N1 [Anagrelide hydrochloride] — lower, -0.0568
- O=C(NCCCNc1nc(Nc2cccc(NC(=O)N3CCCC3)c2)ncc1I)c1cccs1 — higher, 0.047
- CCC[C@H](NC(=O)/C(C#N)=C/c1cccc(Br)n1)c1ccccc1 — lower, -0.128
- COc1cc2nc(N3CCCN(C)CC3)nc(NC3CCN(Cc4ccccc4)CC3)c2cc1OC — lower, -0.0956
- C#Cc1cccc(Nc2ncnc3cc(OCCOC)c(OCCOC)cc23)c1 [Erlotinib HCl] — higher, 0.0458
- CN(C)c1ccccc1CN1CCCN(Cc2ccccc2N(C)C)C1c1ccncc1 — lower, -0.0436
- COc1cc2c(NC3CCN(C)CC3)nc(N3CCCN(C)CC3)nc2cc1OCCCN(C)C — lower, -0.326
- COc1ccc(COc2cc3oc(=O)c4cc(C(C)O)ccc4c3cc2OC)cc1 (stereo unspecified) [Palomid 529] — lower, -0.114
- CO[C@@H](C(=O)N1Cc2[nH]nc(NC(=O)c3ccc(N4CCN(C)CC4)cc3)c2C1)c1ccccc1 — lower, -0.0542
- Cn1cc(C2=C(c3ccc(Cl)cc3Cl)C(=O)NC2=O)c2ccccc21 — lower, -0.0764
- CCc1ccc(CCOc2ccc(CC3SC(=O)NC3=O)cc2)nc1 (stereo unspecified) [Pioglitazone (Actos)] — lower, -0.0806
- O=C(O)C1(C(=O)O)CCC1.[NH2-].[NH2-].[Pt+2] [Carboplatin] — higher, -0.000763
- CS(=O)(=O)c1ccc(C(=O)Nc2ccc(Cl)c(-c3ccccn3)c2)c(Cl)c1 [Vismodegib (GDC-0449)] — lower, -0.101
- OCCn1cc(-c2ccc3c(c2)CC/C3=N\O)c(-c2ccncc2)n1 — lower, -0.152
- CC[C@@H]1C(=O)N(C)c2cnc(Nc3ccc(C(=O)NC4CCN(C)CC4)cc3OC)nc2N1C1CCCC1 — higher, 0.907
- CC[C@]1(O)C[C@H]2CN(CCc3c([nH]c4ccccc34)[C@@](C(=O)OC)(c3cc4c(cc3OC)N(C=O)[C@H]3[C@@](O)(C(=O)OC)[C@H](OC(C)=O)[C@]5(CC)C=CCN6CC[C@]43[C@@H]65)C2)C1 [Vincristine] — higher, 0.978
- CC(C)(C)c1ccc(S(=O)(=O)/C=C/C#N)cc1 — lower, -0.0534
- Cc1cn(-c2cc(NC(=O)c3ccc(C)c(Nc4nccc(-c5cccnc5)n4)c3)cc(C(F)(F)F)c2)cn1 [Nilotinib (AMN-107)] — lower, -0.187
- C=CCn1c(=O)c2cnc(Nc3ccc(N4CCN(C)CC4)cc3)nc2n1-c1cccc(C(C)(C)O)n1 — lower, -0.19
- Cn1cnc(N)c2ncnc1-2 [3-Methyladenine] — higher, 0.0577
- CCc1c2c(nc3ccc(OC(=O)N4CCC(N5CCCCC5)CC4)cc13)-c1cc3c(c(=O)n1C2)COC(=O)[C@]3(O)CC [Irinotecan HCl Trihydrate (Campto)] — lower, -0.0905
